CHX counter: counter-screen for Shiga toxin inhibitors: cycloheximide protein synthesis inhibition. cell reporter, cycloheximide protein synthesis inhibition counterscreen. max response, %. hit rate 12% among 300,000; in the data active means max response mostly above about 13%, no sharp cut-off; inactive means mostly below about 14%; further: read at 38.3 µM for the half of the compounds with a filed dose; 0% is about no effect
Shiga toxin inh: blocks Shiga toxin action in Vero cells; Vero cells, Shiga toxin protein synthesis inhibition reporter; inhibition, % at 38.7 µM; hit rate 9.2% among 290,000; in the data active means inhibition mostly above about 28%, no sharp cut-off; inactive means mostly below about 43%; further: 0% is about no effect
Marburg entry inh: blocks Marburg virus binding to or entry into cells; AID 540276; Marburg virus pseudotyped entry inhibition, cell reporter; Potency, µM (highest dose often 37.8 µM), without a hit: at the highest dose activity change, negative = inhibition, actives largely listed as inhibitors; hit rate 1.8% among 300,000; calls by dose curve; tested in HEK293 cells; further: potency means the concentration at half of the fitted maximal effect; on the % scale 0 is the no-effect control and ±100 the full control effect
LASV entry inh: Lassa virus entry inhibition; hit rate 1.2% among 300,000; Potency, µM (doses to about 37.9 µM), inactives show at the top dose activity change, negative = inhibition, hits mostly inhibitors; Lassa virus pseudotype entry inhibition, cell reporter; AID 540256; calls by dose curve; tested in HEK293 cells; further: potency means the concentration at half of the fitted maximal effect; on the % scale 0 is the no-effect control and ±100 the full control effect; nearly all actives have a fitted effect of over 50% in size
Numbers without * were called inactive; i = inactive; ? = inconclusive; . = no result shown; [ ] = remark or other dose. Shown are actives, neighbours in structure and some others; about 12% of the full set was active somewhere.

SMILES	CHX counter	Shiga toxin inh	Marburg entry inh	LASV entry inh
CCC(C)NC(=O)c1cc(-c2ccc3c(c2)OCO3)on1 (centres undefined)	38*	57*	?	?
N#Cc1cc2cc3c(cc2nc1SCC(=O)N1CCCC1)OCCO3	19	51*	?	?
O=C(/C=C\c1ccco1)c1ccc(NC(=O)c2ccco2)cc1	26*	73	?	?
O=C(CSCc1ccccc1Cl)NCCSc1ccccn1	21*	69	26%[46.1 µM]	.
CCOc1cc(/C=N/N2CCOCC2)ccc1OCc1ccc(C(=O)OC)o1	-6	-4	?	4%
COC(=O)C1=C(C)NC(=O)/C1=C\c1cc(C)n(-c2cc(C)cc(C)c2)c1C	-1	-6	?	?
O=C(Nc1nccs1)c1ccc(Cl)nc1	26	23	.	.
Cc1ccc(OCCN2CCCC2)cc1	-1	32	.	.
Cc1ccccc1OCc1nc(-c2ccccc2)no1	39*	66*	-27%[46.1 µM]	6%
Cc1ccccc1-c1noc(-c2ccccc2F)n1	36*	68*	27%	13%
N#CC1=C(N)N(c2cccc(Cl)c2)C2=C(C(=O)CCC2)C1c1cc(CN2CCOCC2)cs1 (centres undefined)	.	.	-9%[46.1 µM]	11%[46.1 µM]
O=C(Cc1ccccc1)Nc1ccc(Cl)cn1	23*	42	17%	20%
CC(C)=CC(=O)OCC(=O)Nc1ccc(Cl)cn1	19*	13	9%	-2%
COc1cccc(-c2nnc(N)o2)c1	10*	26	.	.
CCNC(=O)CC1C(=O)N(C)C(=S)N1NC(=O)c1ccc(Cl)cc1 (centres undefined)	1	-7	4%	-8%
Cc1ccc(NC(=O)CNC(=O)c2cccs2)c(O)c1	.	.	13%[46.1 µM]	9%
COc1ccc(S(=O)(=O)c2c(C)c(NS(=O)(=O)c3ccccc3)cc(C)c2O)cc1	1	9	-5%[46.1 µM]	12%
O=C(Nc1ccc2nc3n(c(=O)c2c1)CCCC3)c1cc([N+](=O)[O-])ccc1F	14	-4	7.1µM*	3.3µM*
CCc1c(-c2ccccc2)nc2ccccc2c1C(=O)NC(C)c1ccccc1 (centres undefined)	.	.	.	-26%[46.1 µM]
Cc1csc(SCC(=O)NCCc2ccc(Cl)cc2Cl)n1	10	3	18%	1%
Clc1ccc(-c2nc(Cc3ccccc3Cl)no2)cc1	15	12	4%[46.1 µM]	9%
O=C1CN(c2nc(-c3cccs3)nc3sc4c(c23)CCCC4)CCN1	35*	58*	?	?
CCCCCCCc1cc2ccc(F)cc2c2c(C(=O)OC)c(C(=O)OC)c(C(=O)OC)n12	.	.	-19%[14.2 µM]	.
COc1cc(C2C(C(=O)c3ccco3)=C(O)C(=O)N2Cc2cccnc2)cc(OC)c1OC (centres undefined)	-3	-2	0%	21%
COc1cccc(C(=O)NC(=S)Nc2ccccc2N2CCCCC2)c1	4	25	.	.
SMILES	CHX counter	Shiga toxin inh	Marburg entry inh	LASV entry inh
CNC(=O)c1cc(C(=O)c2ccc(Cl)cc2)c[nH]1	24*	56*	21%[46.1 µM]	11%[46.1 µM]
CCCc1noc(-c2ccc(NCc3ccc(C)cc3)c([N+](=O)[O-])c2)n1	.	.	-1%[46.1 µM]	4%[46.1 µM]
O=C(Nc1ccc(S(=O)(=O)Nc2cnc3ccccc3n2)cc1)c1ccc(F)cc1	.	.	-13%[46.1 µM]	-10%
O=C(CNC(=O)c1ccco1)NNC(=O)c1n[nH]c(=O)c2ccccc12	.	.	6%[46.1 µM]	-1%[46.1 µM]
Cc1cccc(/C(N)=N/OC(=O)CCCc2ccccc2)c1	57*	66*	21%[46.1 µM]	-16%[46.1 µM]
CCOC(=O)c1cccc(NC(=O)CC2C(=O)N(c3ccccc3)C(=O)N2Cc2ccco2)c1 (centres undefined)	.	.	.	-29%[46.1 µM]
Cc1ccc(NC(=O)C(=O)NCCc2sc(-c3ccc(Cl)cc3)nc2C)cc1C	.	.	.	30%[46.1 µM]
Clc1ccc(N=NN2CCOCC2)cc1	42*	71*	2%[46.1 µM]	2%
COc1ccc(/C=C/C(=O)c2ccc(C(=O)/C=C/c3ccc(OC)c(OC)c3)cc2)cc1OC	28*	20	.	.
O=C(NN=C1C2CC3CC1CC(Cl)(C3)C2)c1ccccn1	14*	43	.	.
c1ccc(CCNc2ncnc3ccccc23)cc1	49*	57	.	.
O=C(NCc1ccc(F)cc1)C(=O)NCC1OCCN1S(=O)(=O)c1cccs1 (centres undefined)	1	-9	-1%	-26%
C=CCn1cccc(C(=O)Nc2ccc(C)cc2)c1=O	77*	102*	.	.
CCOC(=O)c1cc(C(=O)Nc2cccc(C)c2)nn1C	40*	155*	?	?
CCCOc1cccc(-c2cc(C(=O)NN)c3ccccc3n2)c1	7	18	?	?
CCOc1ccc(-c2nonc2NC(=O)c2ccc(C)cc2)cc1OCC	.	.	?	13%[46.1 µM]
CCN1CCN(/C=N/c2nc(C)cs2)CC1	33*	76*	29%	?
COC(=O)C12CC3=CCC4C(=O)N(c5ccccc5)C(=O)C4C3Cc3ccccc3[C@H]1CNC2=O (some centres undefined)	.	.	5%[14.2 µM]	.
O=C1CNC(=S)N1c1nc2ccccc2s1	29*	82*	11%	0%
COc1ccc(CNC(=O)C2COc3ccccc3O2)cc1 (centres undefined)	29*	39*	-1%[46.1 µM]	0%
COCCCn1nnnc1SCC(=O)Nc1ccc2c(c1)OCCO2	9	16	.	.
Cn1c(=O)n(C)c2cc(NC(=O)CCl)ccc21	23*	12	?	18µM*
CCC(C)(C)NC(=O)C(c1ccc(OC)cc1)N(C(=O)CCC(=O)Nc1cc(C)on1)c1cccc(F)c1 (centres undefined)	-7	-11	?	7.1µM*
N#Cc1cc2c(nc1SCc1nc3ccccc3[nH]1)CCC2	44*	22	2%	.
N/C(=N\OC(=O)COc1ccc2ccccc2c1Br)c1ccncc1	24*	91*	.	.
SMILES	CHX counter	Shiga toxin inh	Marburg entry inh	LASV entry inh
COc1ccc(N2C(=O)S[C@@H]3CS(=O)(=O)C[C@@H]32)cc1	-3	-7	?	3%
CCOc1ccc(OCc2cccc(C(=O)N/N=C/c3cccnc3)c2)cc1	88*	166*	0.32µM*	1.6µM*
Cc1oc2ccc(OCc3ccc(Cl)cc3)cc2c1C(=O)O	27*	87*	5%[46.1 µM]	25%[46.1 µM]
CC(O)CNCCCOc1cccc(Oc2ccccc2)c1 (centres undefined)	15	27	?	-6%[46.1 µM]
Cc1ccccc1-n1cnc2cc(NCc3cccs3)ccc21	12	45	?	?
CC(C)c1cc2cc3ccc(=O)oc3cc2o1	33*	64*	?	3%[46.1 µM]
N/C(=N\NS(=O)(=O)c1ccc(Cl)cc1)c1ccccn1	.	.	?	5%[46.1 µM]
COc1cccc(-c2nc(N)nc(SC)c2C#N)c1	14*	31	4%	12%
O=C(Nc1ccc2oc(-c3ccccc3Cl)nc2c1)c1cncc(Br)c1	66*	71*	?	?
O=C(O)c1ccccc1NC(=O)c1cc2ccccc2oc1=O	-2	-3	.	.
Cc1ccc(-n2nc(C)c3c2OC(N)=C(C#N)C3c2cccs2)cc1 (centres undefined)	17*	81	-16%	-1%
Cc1cc(=O)[nH]c(-c2ccccc2OC(F)(F)F)n1	-3	-2	.	.
COC(=O)CSc1nc2cc(OC)ccc2cc1C#N	53*	68*	7%	-4%
CCOC(=O)c1cnc2c(ccc3ccccc32)c1NCCO	12	38*	?	1%
Cc1ccc2c(=O)cc(C(=O)Nc3cccc(Cl)c3C)oc2c1C	.	.	24%[46.1 µM]	0%[46.1 µM]
CCCCCn1nnc2c(=O)oc3ccccc3c21	-5	5	.	.
COC(=O)c1c(NC(=O)c2ccnn2C)sc(C)c1C	.	.	-1%	?

Screens as filed in PubChem.
